Screening results (PubChem)
PRMT1 FP inh: PRMT1 methyltransferase inhibitors, primary screen, biochemical, fluorescence polarization; Protein arginine N-methyltransferase 1 (Homo sapiens), Q99873; recombinant PRMT1, activity-based probe fluorescence polarization; inhibition, % at 2.79 µM; 370,000 tested, 1.3% active; AID 652257, 2013;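 active means inhibition above about 21% made by adding two undisclosed values, limit read from the data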
Granule exo inh: LAMP-1 surface exposure blockers, TALL-104 cells – cell-based, flow cytometry, MLPCN library, primary screen | TALL-104 LAMP-1 surface exposure; cells stimulated with thapsigargin and PMA | inhibition, % at 10 µM | 360,000 tested, 0.66% active;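 active means inhibition above about 55%, limit read from the data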
ABHD5-PLIN5 inh: ABHD5-PLIN5 interaction inhibitors, primary screen, cell lysate, split luciferase complementation, luminescence; AID 602281, 2012; Perilipin-5 (Homo sapiens) + 1-acylglycerol-3-phosphate O-acyltransferase ABHD5 (Homo …; inhibition, % at 4 µM; Split G. princeps luciferase complementation, 4 h; 360,000 tested, 0.78% active;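 active means inhibition above the mean inhibition across every tested compound plus 3 SD, cut at about 22% in these data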;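 further: 0% = DMSO only wells and the 100% control is not disclosed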
NOD2-RIPK2 inh: NOD2-RIPK2 binding disruptors in cells, primary screen, fluorescence, CHO cells, BLA complementation. CCF4 ratio. inhibition, % at 4.98 µM. 360,000 tested, 0.38% active; in the data active means inhibition above about 21%;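 further: 0% = vehicle only and 100% = reference blocker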
TLR4 MyD88 comp: inhibitors of TLR4-MyD88 association in cells, primary screen, cell-based, HeLa CL3-4, BLA complementation, FRET ratio; inhibition, % at 8.4 µM; Toll-like receptor 4 (Homo sapiens) + Myeloid differentiation primary response protein …; AID 861, 2007; 200,000 tested, 0.18% active; HeLa CL3-4 TLR4/MyD88 BLA complementation; in the data active means inhibition above about 25%;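 further: 0% = vehicle and 100% = reference inhibitor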
TLR9-MyD88 block: inhibitors of TLR9-MyD88 association in cells, primary screen, cell-based, CHO, BLA complementation, fluorescence. CCF4 FRET ratio. inhibition, % at 4.98 µM. 340,000 tested, 0.21% active. AID 504734, 2011;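 active means inhibition above the mean over all tested compounds plus 3 SD, cut at about 21% in these data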;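 further: 0% = DMSO only wells and 100% = clavulanate BLA inhibitor control wells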
Active calls of the source: *; . = no result shown. Sampled rows, rich in hits. Any-hit rate of the full collection: about 2.6%.

SMILES	PRMT1 FP inh	Granule exo inh	ABHD5-PLIN5 inh	NOD2-RIPK2 inh	TLR4 MyD88 comp	TLR9-MyD88 block
O=[N+]([O-])c1ccc(OC[C@@H](O)CN2CCC(C(O)(c3ccccc3)c3ccccc3)CC2)c(Cl)c1	-1.9	.	.	.	.	.
C#CCOCCOCCOCCNc1nc(N2CCOCC2)nc(N2CCN(C(=O)CCCCCCCCCCNC(=O)[C@@H]([C@H](C)CC)n3cc(CCCCCN)nn3)CC2)n1	6.4	-8.4	26.6*	-8.8	.	8.7
O=C(Nc1cccc2ccccc12)OCc1ccccc1	-1.6	-15.7	-0.7	-2.3	.	-4.0
C=C(C(=O)c1ccccc1)C(C)C(=C)C(=O)c1ccccc1	1.8	7.5	22.4*	2.7	8.8	0.6
Nc1ccc(S(=O)(=O)Nc2nccs2)cc1N=Nc1ccccc1[N+](=O)[O-]	24.7*	-3.6	5.9	-9.3	.	-3.7
Cc1c(/C=C/C(=O)c2cccs2)cnn1C	2.4	-2.5	5.3	-5.4	0.7	-10.3
Cc1ccc(S(=O)(=O)N2O[C@@H](c3ccccc3)C[C@H]2CON2C(C)(C)CCCC2(C)C)cc1	-3.8	.	.	.	.	.
Cc1ccc(C(C[N+](=O)[O-])Sc2ccc(N)cc2)cc1 (configuration not stated)	66.9*	10.4	5.5	1.5	.	-6.4
CC(=O)Nc1ccc(NC(=S)Nc2ccccc2)cc1	1.1	-2.6	-11.6	6.4	0.5	-0.4
O=C(CN1C(=O)c2ccccc2S1(=O)=O)NCCSC1CCCCC1	0.3	-6.0	-2.2	-6.4	2.4	-10.1
Cc1ccccc1CN1CCCCC(NC(=O)c2cccc(F)c2)C1=O (configuration not stated)	-3.9	.	.	.	.	.
COc1ccc(/C=C/C(=O)c2ccc([N+](=O)[O-])o2)cc1	-0.7	26.2	18.0	-2.7	.	1.3
O=C1CC(NCc2ccc(F)cc2)C(=O)N1c1ccccc1 (configuration not stated)	21.7*	-5.5	5.2	-3.7	3.5	-1.5
COc1cc(C(=O)Nc2nc(C)c(Cc3ccc4c(c3)OCO4)s2)cc(OC)c1OC	22.7*	14.8	-6.3	-8.9	2.3	7.0
CC(CCC(C)C(C)(C)C)[C@@H]1CC[C@H]2C3C[C@H](OS(O)(=S)=S)[C@H]4C[C@H](OS(O)(=S)=S)[C@@H](OS(O)(=S)=S)C[C@]4(C)[C@H]3CC[C@]12C (some centres not stated) (tested in a mixture with another compound)	.	7.6	5.3	23.9*	.	2.3
Cc1ccc(C)c(-c2cc(C(=O)Nc3cccnc3)c3ccccc3n2)c1	4.5	1.4	6.3	-0.1	.	8.2
COC(=O)CSc1ncnc2c1sc1nc(-c3ccco3)c3c(c12)CC(C)(C)OC3	.	.	.	.	-3.1	.
COc1ccccc1[C@H]1C(c2cccc(Cl)c2)=NN(c2ccccc2)[C@@H]1CO	.	6.4	-10.5	37.0*	.	1.2
CCOc1ccc(C2NC(=O)C(C#N)=C(S)N2c2cccc(C)c2)cc1OC (configuration not stated)	2.1	69.3*	-1.8	-0.4	-1.1	-6.3
COc1cccc(NC(=O)NCCC2=CCCCC2)c1	1.7	-2.1	-6.4	-2.7	-9.5	0.2
COC(CNc1ccc([N+](=O)[O-])c(NCC(OC)OC)c1C#N)OC	-2.2	6.7	2.6	-0.3	.	-1.3
O=C(Nn1c(COc2ccccc2)nc2ccccc2c1=O)C(Cl)(Cl)Cl	5.1	79.2*	-0.1	-10.7	.	-19.8
Cc1cc(C)c(NC(=O)CSc2nnc(-c3ccncc3)n2Cc2ccco2)c(Cl)c1	22.2*	-5.0	14.9	-0.6	-12.7	-7.7
CCCN1C(=O)c2[nH]nc(-c3ccccc3)c2C1c1ccc(Br)cc1 (configuration not stated)	1.1	.	.	.	.	.
CCOC(=O)c1c(NC(=S)NC)sc2c1CC(C)(C)SC2	23.9*	2.2	-4.8	-6.9	-1.0	-3.0
SMILES	PRMT1 FP inh	Granule exo inh	ABHD5-PLIN5 inh	NOD2-RIPK2 inh	TLR4 MyD88 comp	TLR9-MyD88 block
CSc1nn(CCC#N)c(=O)[nH]c1=O	7.3	.	.	.	.	.
O=[N+]([O-])c1cccc(C2CC(c3ccccc3)=NN2c2ccccc2)c1 (configuration not stated)	4.2	-1.2	8.2	4.4	.	7.0
O=C(c1ccc2c(c1)C(=O)NC2=O)c1ccc2c(c1)C(=O)NC2=O	-1.4	.	.	.	.	.
O=C(OCc1nnc(-c2ccccc2)o1)C1CCN(C(=O)c2ccc(Cl)cc2)CC1	0.7	-5.0	-2.7	-0.4	.	-5.5
CC(C)c1ccc(/C=C/C(=O)Nc2nc3ccc([N+](=O)[O-])cc3s2)cc1	2.5	0.0	3.3	-4.0	9.2	-4.1
Cc1ccc(C)c(N2CCN(C(=O)c3cc4sccc4n3C)CC2)c1	22.2*	3.9	-0.7	-6.9	6.3	-5.8
CCCN1C(=O)/C(=C/c2ccc(C)o2)SC1=Nc1ccc(OC)cc1	8.8	80.5*	4.9	3.9	1.5	-2.5
Cc1cc(NC2CCCC2)n2ncc(-c3ccccc3)c2n1	1.1	15.3	-4.4	4.6	.	3.5
OC[C@@H]1CN(CCN2CCOCC2)C[C@H](n2cnc3c(N4CCOCC4)ncnc32)O1	-0.2	-21.9	-0.6	-4.5	.	.
Cc1c(N=C2C=CC(=O)c3ccccc32)c(=O)n(-c2ccccc2)n1C	7.2	95.2*	-9.6	-1.8	-22.7	12.8
Cc1ccc(Cn2ncc(Cl)c(Cl)c2=O)cc1	-2.4	1.2	5.8	8.2	5.7	6.7
COc1ccc2cc(CN(Cc3ccco3)C(c3nnnn3C3CCCCC3)C(C)C)c(=O)[nH]c2c1 (configuration not stated)	-0.5	5.0	22.5*	-10.4	6.1	1.3
c1coc(CSSCc2ccco2)c1	49.1*	3.4	-5.4	-12.6	.	-4.3
CCCCCCCCCCCCNC[C@@H]1CSCCS(=O)(=O)N1	-0.2	.	.	.	.	.
CC(CNc1ccccc1O)C(=O)O (configuration not stated)	23.5*	-5.6	1.9	-2.7	-12.7	-7.6
Cc1ccc(C)c(NC(=O)c2cc(=O)c3ccccc3o2)c1	3.2	-0.7	3.8	6.6	5.9	4.7
CC(=O)c1cccc(NC(=O)/C(=C\c2ccco2)NC(=O)c2cccs2)c1	19.3	0.1	6.3	4.2	-0.9	-9.0
O=C1C(Nc2ccccc2)=C/C(=N/S(=O)(=O)c2cccs2)c2ccccc21	.	75.1*	4.2	-2.5	-37.4	-0.3
O=C(O)c1cccc(-n2cccc2/C=N/O)c1	0.1	0.2	4.7	-6.0	7.8	-1.7
O=C(OC1CC2CCC(C1)[N+]21CCCC1)C(O)(c1ccccc1)c1ccccc1 (configuration not stated)	-6.4	.	.	.	.	.
Cc1[nH]c2ccccc2c1/C=N/NC(=O)c1cccc(Br)c1	.	-13.1	-7.7	-8.2	.	-4.6
O=C1CC(N(O)C2CC(=O)N(Cc3ccccc3)C2=O)C(=O)N1Cc1ccccc1 (configuration not stated)	8.8	15.6	-5.0	6.8	5.7	1.4
